# PfHsp90 yeast 2: growth inhibition of yeast expressing Plasmodium Hsp90 | hit rate 0.32% among 310,000 | inhibition, % at 9.4 µM | S. cerevisiae expressing PfHsp90, BacTiter-Glo ATP, 48 h; yeast lacking PDR1 and PDR3 efflux regulators | AID 504621;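 active = every replicate shows inhibition above about 80%, whatever the replicate mean, limit read from the data; inconclusive = mean inhibition reaches the set limit but some replicate falls short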
# Wnt bcat act: activators of Wnt/beta-catenin signaling; hit rate 1.2% among 300,000; Wnt/beta-catenin reporter cell assay, activator, plate reader; activation, % at 9.35 µM; in the data active = activation above about 30%, passing the limit was not always enough; inconclusive = no clear call, values can overlap the other calls
# MITF act: MITF TRPM1 promoter activation in melanoma cells; hit rate 0.75% among 300,000; activation, % at 12.5 µM; SK-MEL-5 TRPM1-promoter luciferase, 24 h; % of positive control, neutral wells = 0;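 active = mean activation of at least 80% with every replicate also reaching 80%; inconclusive = mean reaches 80% but some replicate falls short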
# esBAF inh: inhibitors of esBAF chromatin remodeling in mouse ES cells | Bmi1-luciferase knock-in reporter, 24 h; 100% = twice the neutral-well signal | reporter increase, % at 12.5 µM | hit rate 2% among 350,000; in the data active = activation above about 40%; inconclusive = no clear call, values can overlap the other calls;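 also: a rise in the Bmi1 reporter signal indicates esBAF inhibition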
# Vif imaging: inhibitors of HIV Vif; HEK293T cells, Vif self-association by quenched fluorescence, imaging, 24 h; inhibition, % at 7.49 µM; hit rate 0.35% among 340,000; in the data active = inhibition above about 50%, passing the limit was not always enough; inconclusive = no clear call, values can overlap the other calls; inactive = below about 31%
# Glyco luc inh: blocks N-linked glycosylation in D54 reporter cells; hit rate 0.23% among 360,000; reporter increase, % at 12.5 µM; AID 588692; D54 ERlucT glycosylation luciferase reporter, 24 h; percent of 100 nM tunicamycin response;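 active = mean luciferase reporter signal, scaled so untreated is 0 and the glycosylation-blocking control 100, at or above a set limit in every replicate; inconclusive = mean reaches the limit but not every replicate does; inactive = mean below the limit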;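 also: luciferase carries N-glycosylation sites so blocking glycosylation raises the light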
# A number is an active result; – = inactive; ? = inconclusive; · = not tested or not shown. A selection: hits, their analogues and other compounds. The true share with any hit is near 3%.
SMILES,PfHsp90 yeast 2,Wnt bcat act,MITF act,esBAF inh,Vif imaging,Glyco luc inh
CCOC(=O)c1c(C)oc2c1c(C(c1cccnc1)N1CCCCC1)c(O)c1ccccc12 (stereo unspecified),·,·,–,·,·,–
C/C(CC(=O)Nc1ccc([N+](=O)[O-])cc1)=N\NC(=O)c1ccccc1O,–,–,·,45,–,–
COc1ccc(C)cc1-n1nnnc1SCc1nc2ccccc2s1,·,–,·,56.9,–,–
O=C(C=Cc1ccccc1O)c1ccccc1O,?,–,–,62.8,–,33.2
CC1(C(=O)OCC(=O)c2c[nH]c3ccccc23)CC1(Cl)Cl (stereo unspecified),·,·,96,46,–,–
O=C(/C=C/c1ccccc1)Nc1cccc(C(=O)NCCCc2ccccc2)c1,–,–,–,43,–,–
CCOc1ccc(NC(=O)Cn2ncc3ccccc32)cc1,–,–,–,51,–,–
Cc1ccc(S(=O)(=O)Nc2ccc3c(c2)C(=O)N([C@@H](C)CO)C[C@H](C)[C@@H](CN(C)Cc2ccccc2)OCCCC[C@@H](C)O3)cc1,·,·,·,–,·,·
O=C(c1cnc(Cc2c[nH]c3ccccc23)c(I)c1)N1CCCCC1,·,–,·,49,–,–
CCOC(=O)c1ccc(NC(=O)CC2SCCNC2=O)cc1 (stereo unspecified),·,41,·,–,–,–
c1ccc(-c2ccc3cnccc3n2)cc1,·,–,·,52,·,–
Cc1cccc(/C=C/C(=O)c2ccc([N+](=O)[O-])o2)c1,103,–,?,–,62,–
O=C1c2ccccc2NC(c2ccccc2)N1Cc1ccco1 (stereo unspecified),–,·,–,62,–,–
CC(C)CC(C(=O)NC1CCCCC1)N(Cc1cccs1)C(=O)c1snc(C(N)=O)c1N (stereo unspecified),–,–,–,·,–,–
O=C(COC(=O)Cn1cnc2ccccc2c1=O)Nc1ccc(Cl)c(C(F)(F)F)c1,–,–,–,·,–,–
COc1ccc(N2C(=O)c3ccccc3NC2(C)C)cc1,·,–,–,–,–,–
CCOC(=O)Nc1ccc2c(C)cc(=O)oc2c1,–,–,103.0,43.0,–,–
CCOC(=O)c1sc2nc3c(cc2c1N)COC(C)(C)C3,–,53.2,?,·,–,–
COc1cc(Cl)ccc1OCc1cc(C(=O)N(C)CC2CCCCO2)no1 (stereo unspecified),–,40.3,–,69.7,–,–
CN(C)CCCNC(=O)C[C@H]1C=C[C@@H](NS(=O)(=O)c2ccc(F)cc2)[C@H](CO)O1,·,·,·,–,·,·
COc1ccc(NC(=O)c2cc(-c3ccc(F)cc3C)n[nH]2)cc1OC,·,–,·,–,–,–
CCOc1ccc(-c2nc(CSc3nnc(N)s3)cs2)cc1OC,–,·,–,47.5,–,–
CCNC(=O)OC[C@H]1O[C@H](C#Cc2ccc(C(C)(C)C)cc2)C=C[C@H]1O,·,–,·,·,·,·
CCSc1nnc(NC(=O)c2cc(C)oc2C)s1,–,·,?,–,·,–
O=C(CCC1CCCN(C(=O)COc2ccccc2)C1)N1CCN(c2ccccn2)CC1 (stereo unspecified),–,–,–,·,–,–
SMILES,PfHsp90 yeast 2,Wnt bcat act,MITF act,esBAF inh,Vif imaging,Glyco luc inh
CS(=O)(=O)c1ccc(C(=O)NC2CCOC2=O)cc1 (stereo unspecified),·,–,–,–,–,–
Cc1onc(-c2ccccc2)c1C(=O)N1CCCc2ccccc21,–,·,–,–,–,–
CSCc1ccc(C(=O)NCc2ccc(C)cc2)cc1,–,–,–,–,–,–
O=C(NC(=S)Nc1ccc2c(c1)OCCO2)c1ccccc1F,–,–,84.6,54.0,–,–
CC(C)NC(=O)N(C)C[C@@H]1Oc2c(NS(C)(=O)=O)cccc2C(=O)N([C@@H](C)CO)C[C@@H]1C,·,·,·,–,·,·
CCCN1C[C@H](C)[C@@H](OC)CN(C)C(=O)c2cc(NC(=O)C3CC3)ccc2OC[C@H]1C,·,·,·,–,·,·
Cc1ccc(-c2nnc(-c3ccccc3)o2)cc1,–,·,–,·,–,–
CCCCn1c(N)c(N(CCC(C)C)C(=O)CSc2nnc3ccccn23)c(=O)[nH]c1=O,–,·,–,–,–,–
COc1ccccc1-c1nc(-c2ccncc2)no1,–,61,·,–,–,–
CCCCN(C(=O)CSc1nnc(Nc2ccc(C)c(C)c2)s1)c1c(N)n(Cc2ccccc2)c(=O)[nH]c1=O,·,–,–,–,–,–
Cc1occc1-c1nnc(SC(C)C(=O)Nc2ccccc2F)o1 (stereo unspecified),–,42,–,·,–,–
c1cn2c(Nc3ccc4c(c3)OCCO4)c(-c3ccc(N4CCOCC4)cc3)nc2cn1,–,49.1,–,·,–,–
Nc1nnc(SCc2ccc(Cl)cc2)s1,–,–,–,–,–,–
COC(=O)CNC(=O)c1c(C)cc(=O)oc1C,–,·,–,–,–,–
N#C/C(=C\c1ccc2c(c1)OCCO2)C(=O)Nc1ccc(C(=O)O)cc1,–,–,–,60.9,–,–
Oc1cccc2ccc(/C=C/c3ccccc3Cl)nc12,100,–,–,–,–,–
O=c1cc(-c2ccccc2)oc2ccc(O)cc12,–,59,–,–,–,–
C[C@@H]1CN([C@H](C)CO)C(=O)c2cccc(NC(=O)C3CCCCC3)c2O[C@H]1CN(C)Cc1ccc2c(c1)OCO2,·,·,·,–,·,·
O=C(N/C=C/c1ccccc1)c1ccccc1,·,41.0,109.1,·,·,–
O=C(Nn1cnnc1)c1cc(Br)ccc1Cl,–,–,·,–,–,–
COc1ccccc1N1CCN(C(=O)c2cccc(N3C(=O)C4C5C=CC(C5)C4C3=O)c2)CC1 (stereo unspecified),–,–,–,–,–,–
O=S(=O)(c1cccs1)N1CCCc2cccc(O)c21,–,48,95,45,–,–
CC(=O)n1nc(-c2ccco2)nc1SCc1ccccc1,–,·,–,55.1,–,–
CCCCC(=O)N1CCN(c2nc3ccc(Br)cc3s2)CC1,–,–,–,–,–,–
COC(=O)c1ccc(NC(=O)c2ccc(OC(C)=O)c(OC)c2)cc1,–,–,–,50,–,–
COc1ccc(NC(=O)c2oc3ccccc3c2C)c(OC)c1,·,–,–,–,–,–
Cc1nnc(SCCn2c(N3CCN(Cc4ccccc4)CC3)nc3c2c(=O)[nH]c(=O)n3C)s1,–,·,·,–,–,–
CCOC(=O)c1ccc(NC(=O)c2ccc(C)c(S(=O)(=O)N3CCOCC3)c2)cc1,–,·,–,·,–,–
CC(C)CCN1C(=O)c2ccc(C(=O)Nc3ccc(O)cc3C(=O)O)cc2C1=O,–,–,–,–,–,–
O=Cc1ccccc1OCc1ccc2c(c1)OCO2,–,–,·,70,–,–
